Our source for the Potency values is PubChem BioAssay AID652106 (National Center for Advancing Translational Sciences (NCATS), 2013).

Among all 370,000 compounds or so, about 500 (0.14%) were called active. About 2% were inconclusive and are not listed. Calls follow the shape of the dose curve; as a rule, active = well fitted activation curve with a large enough effect; inconclusive = small, poorly fitted or top-dose-only effect; inactive = no such curve, though single readings can be large or run the other way. Shown is part of a subset that was picked to be rich in actives. Where a call stands in place of a potency, no number is given.
Potency is read from the fitted curve at half-maximal effect.

The test in a line: qHTS of alpha-syn Inhibitors. Also: nearly all actives have a fitted effect of over 65% in size. To be noted: Yeast expressing alpha-synuclein, BacTiter-Glo, 24 h; Potency: growth rescue; series mostly up to 46.1 µM. A digest of the protocol:
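Screening used galactose-induced yeast with toxic alpha-synuclein levels, exposed to compound for 24 hr at 30 deg C. Cell growth, read with BacTiter-Glo luminescence, gave the measured signal.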
In general terms: qHTS replaces the single test concentration by a dilution series.
Consider `O=C(CCS(=O)(=O)c1ccc2c(c1)NC(=O)CO2)Nc1cccc(C(F)(F)F)c1`, for which the Potency entry is “inactive”.

Consider `CCCSc1nc2sc3c(c2c(=O)n1-c1cccc(Br)c1)CC(C)(C)OC3`, for which the Potency result was “inactive”.

With `COc1ccc(CN(Cc2ccccc2)C(=O)c2ccc(O)cc2)cc1COc1ccc(NC(C)=O)cc1`, the Potency entry was “inactive”. Next, `O=[N+]([O-])c1ccccc1S(=O)(=O)Nc1cccc2cccnc12`: “inactive”. As to `O=C(c1ccco1)N(Cc1cccs1)c1ccc(O)cc1`, the Potency result was “inactive”. In the case of `CN(C(=N)N)c1ccc(/C=C2\C=Cc3ccccc32)cc1` it was “inactive”; in that of `COc1cc(C(CC(=O)NCCC(C)C)N2Cc3ccccc3C2=O)cc(OC)c1OC` (stereo not drawn), “inactive”; in that of `CS(=O)c1ccc(/C=C2\C=Cc3ccccc32)cc1` (stereo not drawn), “inactive”.

`CCC(=O)Nc1cccc(-c2nc3cc(C)ccc3o2)c1`: the Potency result is “inactive”.

In the case of `CN(CCC#N)c1ccc(C=O)cc1`, the Potency result was “inactive”.

Turning to `COc1ccc(CNC(=O)CSc2nc3ccccc3nc2Cc2ccccc2)cc1`, the Potency result was “inactive”. In the case of `CCc1sc(C(=O)N2CCN(CC(=O)Nc3cccc(F)c3)CC2)cc1C` it was 25.1 µM (active); in that of `NS(=O)(=O)c1ccc(NC(=O)CSc2nnc3c(n2)[nH]c2ccccc23)cc1`, “inactive”; in that of `Cc1ccc(CCNC(=O)c2ccc(CNS(=O)(=O)c3ccc(C)cc3)cc2)cc1`, “inactive”.

`COc1ccc(/C=C/c2ccnc3ccccc23)cc1OC`: the Potency entry was “inactive”. Next, `O=S(=O)(c1cccc(C(F)(F)F)c1)N1CCN(c2nc(-c3cccs3)nc3ccccc23)CC1`: “inactive”; `Cc1csc(NCC(=O)c2c[nH]c3ccccc23)n1`: “inactive”; `COc1ccc(Cl)cc1C(=O)NNC(=S)NC(=O)/C=C/c1ccco1`: 3.55 µM (active). In the case of `OC(CBr)CN1CCCCC1` (stereo not drawn) it was “inactive”; in that of `O=C(Nc1ccccc1C(F)(F)F)c1nc(S(=O)(=O)Cc2ccccc2F)ncc1Cl`, “inactive”. Next, `CC(=O)c1cccc(-c2ccc(CN3C(CC(C)C)C(=O)N(Cc4cn(CC5CCCCC5)nn4)CCS3(=O)=O)cc2)c1` (stereo not drawn): “inactive”; `Cc1ccc(C=O)cc1Cl`: “inactive”. For the molecule `CCN1CCN(c2ccc(/C=C/c3ccnc4ccccc34)cc2)CC1`, the Potency result was “inactive”.

`CN(C)CCCn1c(-c2ccc(Cl)cc2)csc1=Nc1ccccc1`: the Potency entry is “inactive”.

Turning to `COc1cc(OC)c(/C=C/c2ccnc3ccccc23)c(OC)c1`, the Potency entry was “inactive”. Next, `COc1ccc(OC)c(NC(=O)C2CCCN(S(=O)(=O)c3ccc4c(c3)CCCC(=O)N4)C2)c1` (stereo not drawn): “inactive”; `O=C(NNC(=O)c1ccc(Cl)nc1)c1ccc(Br)cc1`: “inactive”. `COc1ccc(S(=O)(=O)Nc2cccc3cccnc23)c(N)c1`: the Potency is 22.4 µM (active). Next, `CCOC(=O)Cn1c(=O)n(C2CCCCC2)c2nc(-c3cccc(OC)c3)nc(C(N)=O)c21`: “inactive”; `Cc1ccc(-c2nc(=N)sn2Cc2ccccc2)cc1`: “inactive”; `O=[N+]([O-])c1ccc(/C=C/c2ccc3cccnc3c2)cc1`: “inactive”. Next, `CCN(CC)c1nc(C#N)nc(OC)n1`: “inactive”; `COc1ccc(CC(=O)Nc2nnc3n2CCS3)cc1OC`: “inactive”; `O=S(=O)(Nc1cccc2cccnc12)c1cccc2cccnc12`: “inactive”. In the case of `COc1ccc(N2CCN(S(=O)(=O)c3ccc(-c4coc(C)n4)cc3)CC2)cc1` it was “inactive”. Regarding `CC1(C)CC(=O)c2cc(C(=O)NCc3ccccc3)c(=O)[nH]c2C1`, the Potency entry was “inactive”.

Regarding `O=C(c1cnn2c1NC(=C1CC1)C=C2C(F)F)N1CCc2ccccc2C1`, the Potency entry was “inactive”. For `COc1ccc(Cn2c(=O)[nH]c3cc(C(=O)N4CCN(C(=O)c5ccco5)CC4)ccc3c2=O)cc1`, the Potency result was “inactive”.

Turning to `CCOC(=O)C(=Cc1ccccc1)C(=O)c1ccccc1`, the Potency is 14.1 µM (active). Regarding `CSc1n[nH]c(-c2ccco2)n1`, the Potency entry was “inactive”. In the case of `COc1ccc(C(C)(O)c2nc(-c3ccc(C)c(C)c3)cs2)cc1` (stereo not drawn) it was 3.16 µM (active). In the case of `CN(C)c1ccnc2sc(C(=O)c3ccccc3)c(N)c12` it was 25.1 µM (active); in that of `C(=Nc1ccc(/C=C/c2ccnc3ccccc23)cc1)c1cc2c3c(c1)CCCN3CCC2`, “inactive”; in that of `C=C1C=C(C)n2ncc(C(=O)Nc3ccccc3O)c2N1`, “inactive”. Next, `CCOc1n[nH]c(-c2ccccc2)n1`: “inactive”; `O=C1OCCN1C(=O)[C@H]1[C@H](c2ccc(Cl)cc2)C(c2cccc(Cl)c2)=NN1c1ccc(Br)cc1`: “inactive”; `COc1cc(OC)c(OC)cc1/C=C1\C=Cc2ccccc21`: “inactive”.

Turning to `CN(N=O)c1ccc(C=C2c3ccccc3-c3ccccc32)cc1`, the Potency result was “inactive”. In the case of `O=c1cc(-c2ccccc2)[nH]c2nc(Cl)ccc12` it was “inactive”.

As for `CC(C)C[C@@H](COCc1ccc(Cl)cc1)N1CCN(C(=O)c2ccc(Cl)cc2Cl)CCC1=O`, the Potency was 15.8 µM (active). In the case of `O=C(O)C1=C/C(=C/C=[N+]2c3cc(O)c(O[C@H]4OC(CO)[C@@H](O)[C@@H](O)[C@@H]4O)cc3C[C@@H]2C(=O)[O-])C[C@H](C(=O)O)N1` (stereo partly drawn) it was “inactive”; in that of `C[C@@H]1C(c2ccc(F)cc2)=NN(c2ccc(Br)cc2)[C@H]1C(=O)N1CCOC1=O`, 22.4 µM (active). Next, `CN(C)c1ccc(/C=C2\C=Cc3ccccc32)cc1Br`: “inactive”; `C/C(=N\NC(=O)c1cccc([N+](=O)[O-])c1)c1cccnc1`: “inactive”; `CCc1ccccc1NC(=O)/C(=C/c1ccccc1)c1ccccc1`: “inactive”. For `COc1cc2nc(N3CCCN(C)CC3)nc(NC3CC3)c2cc1OC`, the Potency entry is “inactive”. With `O=C(Nc1cccc2c1CCCC2)c1ccc(F)cc1`, the Potency entry is “inactive”.

Turning to `CC1CC2C3CCC4=CC(=O)C=C[C@]4(C)[C@@]3(F)[C@@H](O)C[C@]2(C)[C@@]1(O)C(=O)CO` (stereo partly drawn), the Potency entry was “inactive”. Next, `OC(Cc1ccc2ccccc2n1)c1ccc(Cl)c(Cl)c1` (stereo not drawn): “inactive”; `O=C(COC(=O)c1ccc(Oc2ccccc2)cc1)Nc1nnc(-c2ccccc2)o1`: 22.4 µM (active). Take `C=COC(=O)N1CCN(/[N+]([O-])=N/Oc2ccc([N+](=O)[O-])cc2[N+](=O)[O-])CC1`: the Potency entry is “inactive”. `CN(C)c1ccc(/C=N\Nc2ccc([N+](=O)[O-])cc2[N+](=O)[O-])cc1Cl`: the Potency entry is “inactive”. `Cc1ccc(NC(=O)NCC(c2cccnc2)N2CCOCC2)cc1` (stereo not drawn): the Potency was 5.62 µM (active).

For the molecule `COc1ccc(-c2nc3c(c(SCC(=O)Nc4ccc(C(=O)O)cc4)n2)Cc2ccccc2O3)cc1`, the Potency entry is “inactive”. For `CN(O)C(=S)c1ccccc1`, the Potency was 3.55 µM (active). In the case of `O=[N+]([O-])c1ccc(S(=O)(=O)N2CCN(c3nc(-c4ccccc4)nc4ccccc34)CC2)cc1` it was “inactive”; in that of `CC1CCN(S(=O)(=O)c2ccc3c(c2)N(CC(=O)NCc2ccccc2Cl)C(=O)CO3)CC1`, “inactive”. For `COc1ccc(CN2CCc3nc(Nc4ccccc4)ncc3C2)c(OC)c1OC`, the Potency entry was “inactive”.
